SMILES strings stand for the structures. “And” between values parts separate entries of the source, which are not always exact repeats. Equal entries are not always repeated. Inconclusive results are not listed. A number with no mark means an inactive call. The source made the active and inactive calls. Calls follow the shape of the dose curve; as a rule, active = well fitted curve in the direction sought with a large enough effect; inconclusive = small, poorly fitted or top-dose-only effect, or another doubt; inactive = no such curve, though single readings can be large; an effect the other way counts as inactive or inconclusive.

Assay [1] has as its target Cellular tumor antigen p53 (Homo sapiens) (UniProt P04637). In words: Primary qHTS for small molecule compounds that upregulate eGFP-tagged delta133p53alpha (in N-terminal) cells. (AID 2060322). Also: nearly all actives have a fitted effect of over 75% in size. Also: potency is read from the fitted curve at half-maximal effect.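 As to activation: series mostly up to about 56 µM; 0% = DMSO vehicle and 100% = reference activator.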 The following applies: NCI-H358 eGFP-delta133p53alpha fluorescence, 24 h; activation: hits give high values. In a few lines:
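NCI-H358 cells pre-induced 24 h with 10 ng/ml doxycycline to express N-terminal eGFP-delta133p53alpha, then dosed 24 h at 37C without doxycycline; fixed, Hoechst-stained, GFP intensity by laser scanning cytometry, normalized to DMSO (0%) and 57.5 uM 5-azacytidine (100%).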
For orientation: qHTS replaces the single test concentration by a dilution series.

In assay [2] the target is Aldehyde dehydrogenase, mitochondrial (Homo sapiens) (UniProt P05091). In words: qHTS for Inhibitors of the Aldehyde Dehydrogenase Family (ALDH2) Primary screen (AID 2061308).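 Also: plate controls were vehicle for no effect and reference inhibitor for full effect; nearly all actives have a fitted effect of over 55% in size.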
In assay [3] the target is Retinaldehyde dehydrogenase 3 (Homo sapiens) (UniProt P47895). In words: qHTS for Inhibitors of the Aldehyde Dehydrogenase Family (ALDH1A3) Primary screen (AID 2061315).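 Also: plate controls were DMSO vehicle for no effect and reference inhibitor for full effect.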

Chain of Cellular tumor antigen p53 (Homo sapiens) (P04637 whole entry, looked up): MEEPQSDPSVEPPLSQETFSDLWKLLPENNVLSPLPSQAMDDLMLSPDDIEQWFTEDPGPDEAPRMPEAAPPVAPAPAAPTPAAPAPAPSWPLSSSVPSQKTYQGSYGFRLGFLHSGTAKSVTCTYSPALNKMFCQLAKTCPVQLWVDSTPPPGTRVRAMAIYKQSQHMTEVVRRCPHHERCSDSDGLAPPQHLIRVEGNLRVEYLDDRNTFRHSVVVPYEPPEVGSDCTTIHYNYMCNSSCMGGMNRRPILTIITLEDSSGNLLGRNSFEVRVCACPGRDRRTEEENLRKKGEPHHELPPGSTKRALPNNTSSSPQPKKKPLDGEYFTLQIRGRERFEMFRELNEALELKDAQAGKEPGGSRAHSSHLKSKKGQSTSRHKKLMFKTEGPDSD

Consider `COc1c(/C=C/C(C)(C)O)ccc2c1C(=O)OCc1cc(C)cc(O)c1O2`, for which the activation in assay [1] was -12.5%. Besides, the Potency entry in assay [2] and in assay [3] was “inactive” throughout.
For `CN(C)CC1CCOC1(c1ccccc1)c1ccccc1` (configuration not stated), the activation in assay [1] was -7%. Besides, the Potency entry in assay [2] and in assay [3] was “inactive” in each case.
As for `C[C@]12C=CC(=O)C=C1CC[C@@H]1[C@@H]2[C@@H](O)C[C@@]2(C)[C@H]1CC[C@]2(O)C(=O)COC(=O)CCC(=O)O`, the activation in assay [1] was 13%. The Potency result in assay [2] and in assay [3] was “inactive” each time.
For `C=C1CCC2C(C)(C(=O)OC)CCCC2(C)C1CCC(C)CC(=O)O` (configuration not stated), the activation in assay [1] is -13%. Besides, the Potency entry in assay [2] and in assay [3] was “inactive” throughout.
For `CC(=O)OC12CC(C)C(O)C1/C=C(/COC1OC(CO)C(O)C(O)C1O)CCC1C(/C=C(\C)C2=O)C1(C)C` (configuration not stated), the activation in assay [1] was -9.16%. Further, the Potency entry in assay [2] and in assay [3] was “inactive” each time.
Take `COC(=O)[C@@H](O)[C@H]1[C@@]2(C)CC3(O)[C@@H](C(=O)[C@H]2O)[C@]24O[C@]25CC(=O)O[C@@H](c2ccoc2)[C@]5(C)CCC4[C@]13C` (some centres not stated): the activation in assay [1] is -13%. Further, the Potency result in assay [2] and in assay [3] was “inactive” throughout.
For `CC(=O)OCC(Cc1ccccc1)NC(=O)C(Cc1ccccc1)NC(=O)c1ccccc1` (configuration not stated), the activation in assay [1] was -13%. The Potency result in assay [2] and in assay [3] was “inactive” in each case.
Turning to `Cc1cccc(C)c1-n1c(=O)c2cnc(Nc3ccc(N4CCN(C)CC4)cc3)nc2n2c3ccccc3nc12`, the Potency in assay [1] was 30.1 µM (active). For the same compound, the Potency result in assay [2] and in assay [3] was “inactive” each time.
As for `Cc1cccc(Nc2cc(Cl)nc(SCC(=O)O)n2)c1C`, the activation in assay [1] was 23.4% and 14.3%. The Potency result in assay [2] and in assay [3] was “inactive” in each case.
Consider `C=C1CC[C@@]2(OC1)O[C@H]1CC3C4CC=C5C[C@@H](O[C@@H]6O[C@@H](C)[C@H](O)[C@@H](O)[C@H]6O)C[C@@H](O[C@@H]6O[C@H](C)[C@H](O)[C@H](O)[C@H]6O[C@@H]6O[C@@H](C)[C@H](O)[C@@H](O)[C@H]6O)[C@]5(C)C4CC[C@]3(C)[C@H]1[C@@H]2C` (some centres not stated), for which, in assay [1], the activation was -4.58%. Moreover, the Potency result in assay [2] and in assay [3] was “inactive” in each case.
For `N#C[C@@H]1CCCN1C(=O)CNC12CC3CC(CC(O)(C3)C1)C2`, in assay [1], the activation is 15%. In addition, the Potency entry in assay [2] and in assay [3] was “inactive” each time.
Regarding `C=C1C[C@@]23CC[C@@H]4[C@](C)(C(=O)O)CCC[C@@]4(C)C2=CC[C@H]1C3`, the activation in assay [1] is 0.763%. For the same compound, the Potency result in assay [2] and in assay [3] was “inactive” throughout.
Turning to `CC1=CC(=O)CC(C)(C)C1/C=C/C(C)OC1OC(COC2OCC(O)C(O)C2O)C(O)C(O)C1O` (configuration not stated), in assay [1], the activation was 8.93%. Moreover, the Potency result in assay [2] and in assay [3] was “inactive” in each case.
For the compound `COc1ccc(Sc2ccc(NC(=O)c3ccccc3Cl)cc2C#N)cc1`, in assay [1], the activation is 20.3%. For the same compound, the Potency entry in assay [2] and in assay [3] was “inactive” in each case.
With `CCOC(=O)CCNc1cc(N2CCc3ccccc3CC2)nc(-c2cccnc2)n1`, the activation in assay [1] was 7%. In addition, the Potency entry in assay [2] and in assay [3] was “inactive” each time.
Consider `C[C@H]1C[C@H]2[C@@H]3CCC4=CC(=O)C=C[C@]4(C)[C@@]3(F)[C@@H](O)C[C@]2(C)[C@@]1(O)C(=O)COP(=O)(O)O`, for which the activation in assay [1] was 1%. Further, the Potency result in assay [2] and in assay [3] was “inactive” each time.
For `C=CCc1ccc(O[C@@H]2O[C@H](CO)[C@@H](O)[C@H](O)[C@H]2O)c(OC)c1`, the activation in assay [1] is -19.6%. The Potency result in assay [2] and in assay [3] was “inactive” throughout.
Turning to `CC1(C)CC[C@]2(C(=O)OC3OC(CO)C(O)C(O)C3O)CC[C@]3(C)C(=CCC4[C@@]5(C)CC[C@H](OC6OC(C(=O)O)C(O)C(OC7OC(CO)C(O)C(O)C7O)C6O)C(C)(C)C5CC[C@]43C)C2C1` (some centres not stated), the activation in assay [1] is -22.1%. The Potency entry in assay [2] and in assay [3] was “inactive” in each case.
As to `O=C(NCCCc1ccccc1)c1cccc(-c2cc(O)c3ncccc3c2)c1`, the activation in assay [1] is 7.67%. Further, the Potency entry in assay [2] and in assay [3] was “inactive” in each case.
For the compound `CC(O)C(=O)/C=C/C=C/C(=O)OC1C=C2COC(=O)C2(O)C2(C)CCCC(C)(C)C12` (configuration not stated), the activation in assay [1] is 10.7%. The Potency result in assay [2] and in assay [3] was “inactive” in each case.
As for `CC1=CC2/C=C(\C)CC[C@@H](O)[C@@H](O)[C@@H]3O[C@@H]3C(=O)[C@]23C(=O)N[C@@H](CC(C)C)[C@@H]3[C@@H]1C` (some centres not stated), the activation in assay [1] was 0%. Besides, the Potency result in assay [2] and in assay [3] was “inactive” throughout.
`CCCCCOc1ccc(C2SC(=O)NC2=O)cc1OCC` (configuration not stated): in assay [1], the activation was 2.33%. The Potency entry in assay [2] and in assay [3] was “inactive” in each case.
As to `CC1(C)CC[C@]2(C(=O)O)CC[C@]3(C)C(=CCC4[C@@]5(C)CC[C@H](O[C@@H]6O[C@H](C(=O)O)[C@@H](O[C@@H]7OC[C@@H](O)[C@H](O)[C@H]7O)[C@H](O)[C@H]6O)C(C)(C)C5CC[C@]43C)C2C1O` (some centres not stated), the activation in assay [1] was -1.79%. Further, the Potency entry in assay [2] and in assay [3] was “inactive” each time.
Consider `OC[C@H]1O[C@H](O[C@]2(CCl)O[C@H](CCl)[C@@H](O)[C@@H]2O)[C@H](O)[C@@H](O)[C@H]1Cl`, for which the activation in assay [1] is -5.86% and -10%. Further, the Potency entry in assay [2] and in assay [3] was “inactive” in each case.

Source of the values: PubChem BioAssay (NCATS).
